Measured values: PubChem BioAssay (EPA / NIEHS)
Where a structure was tested more than once in an assay, its records may differ in their call. Calls of active or inactive are those of the source. The calls were made as follows: active = hit-call score of the fitted dose curve at least 0.9, where 1 is the maximum; inactive = score below 0.9.

Experiment: ATG_PXRE_CIS: Attagene CIS-FACTORIAL HepG2 Assay for human Pregnane X Receptor Element (PXRE) (AID 2282957)
Settings: HepG2 Attagene CIS-FACTORIAL PXRE reporter, mRNA; actives raise or lower the signal
Method: ATG_CIS is a cell-based, multiplexed-readout assay that uses HepG2, a human liver cell line, with measurements taken at 24 hours after chemical dosing in a 24-well plate.ATG_PXRE_CIS is one of 52 assay component(s) measured or calculated from the ATG_CIS assay. It is designed to make measurements of mRNA induction, a form of inducible reporter, as detected with fluorescence intensity signals by Reverse transcription polymerase chain reaction (RT-PCR) and Capillary electrophoresis technology.Data from the assay component ATG_PXRE_CIS was analyzed into 1 assay endpoint. This assay endpoint, ATG_PXRE_CIS, was analyzed with bidirectional fitting relative to DMSO as the negative control and baseline of activity. Using a type of inducible reporter, measures of mRNA for gain or loss-of-signal activity can be used to understand the reporter gene at the transcription factor-level as they relate to the gene NR1I2. Furthermore, this assay endpoint can be referred to as a primary readout, because this assay has produced multiple assay endpoints where this one serves a reporter gene function. To generalize the intended target to other relatable targets, this assay endpoint is annotated to the nuclear receptor intended target family, where the subfamily is non-steroidal.
Human liver HepG2 cells are transiently transfected with multiple reporter transcription units (MRTUs) in 6-well plates using FuGene 6 reagent (Roche; 3 ml FuGene/1 mg DNA). The MRTU constructs are regulated by a cis-regulating element (promoter). […] A major difference between the CIS and TRANS system is that in CIS activities of endogenous TFs are measured, whereas the TRANS assay evaluates changes in activities of exogenous, chimeric NR-Gal4 proteins. […] At the end of 24 hour incubation, total RNA was isolated using TriZol reagent (Invitrogen). The isolated RNA is then reverse-transcribed using oligo(dT) primer and Mo-MLV reverse transcriptase (Invitrogen) with DNAse I (Ambion) treatment for 30 min. The one-tenth of the produced cDNA was amplified by PCR using Taq DNA polymerase (Invitrogen) and two reporter sequence-specific primers. The PCR products were fluorescently labeled by primer extension with 6-arboxyfluorescein (6-FAM) 5'-labeled reporter sequence-specific primer (2 min at 95 C, 20 s at 68 C and 10 min at 72 C) and these products were digested with 5U of HpaI (New England Biolabs) for 2h at 37 C. The fragments were purified using Qiaquick PCR columns (Qiagen), analyzed on an ABI 3130xL genetic analyzer (Applied Biosystems) with peak positions identified by using a set of X-rhodamine (ROX)-labeled MapMarker1000 molecular weight standards (BioVentures). The raw capillary electrophoresis data was processed using Attagraph software (Attagene).

**Q.** Which outcome does the source give for `CCC(=O)c1ccccc1` here?
**A.** The outcome was “inactive”.

**Q.** Which AC50 does the source give for `CC(C)(C)c1cc(O)ccc1O` here?
**A.** Its AC50 is 4.27 µM (active).

**Q.** Which outcome does the source give for `CC1CN1P(=O)(N1CC1C)N1CC1C` (stereo not given) here?
**A.** Its outcome is “inactive”.

**Q.** Which AC50 does the source give for `O=C(NCO)NCO` here?
**A.** The AC50 was 27.2 µM (active).

**Q.** For `COP(=O)(OC)OC`, which AC50 is on record?
**A.** Its AC50 is 32.7 µM (active).

**Q.** For `O=C1C(Cl)=C(Cl)C(=O)c2ccccc21`, which outcome is on record?
**A.** Its outcome is “inactive”.

**Q.** Which AC50 does the source give for `N#CCc1ccc(Cl)cc1` here?
**A.** Its AC50 is 48.5 µM (active).

**Q.** Which AC50 does the source give for `Cc1ccccc1C(=O)Nc1cccc(OC(C)C)c1` here?
**A.** The AC50 was 2.89 µM (active).

**Q.** For `CCc1ccccc1N`, which AC50 is on record?
**A.** The AC50 was 68.3 µM (active).

**Q.** For `O=C(O)C(Cl)(Cl)Cl`, which outcome is on record?
**A.** The outcome was “inactive”.

**Q.** What about the AC50 of the same molecule?
**A.** Its AC50 is 71.7 µM (active).

**Q.** Which AC50 does the source give for `CCOC(=O)Nc1cccc(OC(=O)Nc2ccccc2)c1` here?
**A.** Its AC50 is 100 µM (active).

**Q.** For `Nc1cccc2ccccc12`, which AC50 is on record?
**A.** The AC50 was 25.7 µM (active).

**Q.** Which outcome does the source give for `NNC(=S)NN` here?
**A.** Its outcome is “inactive”.

**Q.** With `c1ccc(N=NNc2ccccc2)cc1` as the molecule, how does the AC50 read?
**A.** Its AC50 is 25.8 µM (active).

**Q.** With `OCc1ccco1` as the molecule, how does the AC50 read?
**A.** The AC50 was 39.7 µM (active).

**Q.** Which outcome does the source give for `COc1cc(-c2ccc(N)c(OC)c2)ccc1N` here?
**A.** The outcome was “inactive”.

**Q.** And the AC50?
**A.** Its AC50 is 25.2 µM (active).

**Q.** Which outcome does the source give for `CCN1CCC2(CC1)COc1cc3c(cc12)N(C(=O)c1ccc(-c2ccc(-c4nnc(C)o4)cc2C)cc1)CC3` here?
**A.** The outcome was “inactive”.

**Q.** Which AC50 does the source give for `CCOP(=S)(OCC)Oc1nc(Cl)c(Cl)cc1Cl` here?
**A.** Its AC50 is 5.24 µM (active).

**Q.** Which outcome does the source give for `ClCc1ccccn1` here?
**A.** Its outcome is “inactive”.

**Q.** With `ClCc1cccnc1` as the molecule, how does the outcome read?
**A.** Its outcome is “inactive”.

**Q.** For `CC1(C)Cc2cccc(O)c2O1`, which AC50 is on record?
**A.** Its AC50 is 7.98 µM (active).

**Q.** Which outcome does the source give for `O=P(O)(O)CN(CP(=O)(O)O)CP(=O)(O)O` here?
**A.** Its outcome is “inactive”.

**Q.** Which AC50 does the source give for `Cc1cc(=O)[nH]o1` here?
**A.** Its AC50 is 42.8 µM (active).

**Q.** Which outcome does the source give for `COC(=O)c1sccc1S(=O)(=O)NC(=O)Nc1nc(C)nc(OC)n1` here?
**A.** Its outcome is “inactive”.

**Q.** For `COc1cc2c(cc1OC)[C@@]13CCN4CC5=CCO[C@H]6CC(=O)N2[C@H]1[C@H]6[C@H]5C[C@H]43`, which AC50 is on record?
**A.** The AC50 was 36.6 µM (active).

**Q.** Which AC50 does the source give for `Clc1ccc(C2(Cn3cncn3)CC(Br)CO2)c(Cl)c1` (stereo not given) here?
**A.** Its AC50 is 1.23 µM (active).

**Q.** For `O=C(CCl)CCl`, which AC50 is on record?
**A.** The AC50 was 49.3 µM (active).

**Q.** With `O=C(O)Cc1ccccc1` as the molecule, how does the outcome read?
**A.** Its outcome is “inactive”.

**Q.** With `COS(=O)(=O)c1ccc(C)cc1` as the molecule, how does the outcome read?
**A.** Its outcome is “inactive”.

**Q.** Which outcome does the source give for `COc1cccc(C=O)c1` here?
**A.** Its outcome is “inactive”.

**Q.** With `CCCCCCCCC(=O)NCc1ccc(O)c(OC)c1` as the molecule, how does the AC50 read?
**A.** The AC50 was 26.2 µM (active).

**Q.** Which outcome does the source give for `CCN(CC)C(=O)Cl` here?
**A.** Its outcome is “inactive”.

**Q.** With `Nc1ccc(N=Nc2ccc(-c3ccc(N=Nc4c(S(=O)(=O)O)cc5cc(S(=O)(=O)O)c(N=Nc6ccccc6)c(O)c5c4N)cc3)cc2)c(N)c1` as the molecule, how does the outcome read?
**A.** Its outcome is “inactive”.

**Q.** Which AC50 does the source give for `COP(=S)(OC)Oc1ccc(S(=O)(=O)N(C)C)cc1` here?
**A.** Its AC50 is 26.8 µM (active).

**Q.** For `CCCCCCCCc1ccc(O)cc1`, which outcome is on record?
**A.** The outcome was “inactive”.

**Q.** Which outcome does the source give for `CNC(=O)O/N=C/C(C)(C)S(C)=O` (stereo not given) here?
**A.** Its outcome is “inactive”.

**Q.** For `Cc1ccc(N)cc1Cl`, which outcome is on record?
**A.** The outcome was “inactive”.

**Q.** With `CC(C)c1cccc(C(C)C)c1O` as the molecule, how does the AC50 read?
**A.** Its AC50 is 3.76 µM (active).
